Experimental data taken from PubChem BioAssay AID504332 (National Center for Advancing Translational Sciences (NCATS), 2011).
The whole screen tested about 350,000 compounds, of which about 31,000 (8.9%) were called active. Another 15% or so got no clear call; they are omitted. Calls follow the shape of the dose curve; as a rule, active = well fitted inhibition curve with a large enough effect; inconclusive = small, poorly fitted or top-dose-only effect; inactive = no such curve, though single readings can be large or run the other way. What follows is part of a selection rich in actives, with near analogues and random picks from the rest.

These compounds were tested against Histone-lysine N-methyltransferase EHMT2 (Homo sapiens) (UniProt Q96KQ7) (assay: qHTS Assay for Inhibitors of Histone Lysine Methyltransferase G9a). Conditions: G9a H3K9 monomethylation, AlphaScreen, 2 h; series mostly up to 59 µM.
In short: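 Step 1: enzyme (final 20 nM) with compound, 15 min RT. Step 2: substrate peptide 500 nM and SAM 20 uM, 2 h RT. Step 3: anti-H3K9me1 antibody and AlphaScreen beads, 10 min, then plate read.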
% is scaled to controls: 0 for no effect and ±100 for the full control effect; potency is read from the fitted curve at half-maximal effect.
Also: nearly all actives have a fitted effect of over 75% in size.

Chain of Histone-lysine N-methyltransferase EHMT2 (Homo sapiens) (Q96KQ7 913-1193 limits assumed): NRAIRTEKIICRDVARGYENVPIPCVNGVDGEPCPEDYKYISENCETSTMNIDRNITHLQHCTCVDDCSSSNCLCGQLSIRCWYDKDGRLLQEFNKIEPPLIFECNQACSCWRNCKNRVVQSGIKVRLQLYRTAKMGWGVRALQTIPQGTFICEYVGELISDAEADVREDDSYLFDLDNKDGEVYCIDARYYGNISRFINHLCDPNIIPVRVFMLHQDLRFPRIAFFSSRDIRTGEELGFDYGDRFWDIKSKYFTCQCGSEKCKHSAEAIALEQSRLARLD

activity, negative = inhibition, inactive:
CC(OC(=O)/C=C/c1ccccc1)C(=O)Nc1ccc(C(N)=O)cc1 (centres undefined) 0.935% [at 12.7 µM]
COc1ccc(C(=O)NCC(c2ccco2)N2CCc3ccccc32)cc1OC (centres undefined) -2.6% [at 0.501 µM]
Cc1ccccc1OCC(O)CN1CCN(c2ccccn2)CC1 (centres undefined) -42.2% [at 102 µM]
CCc1ccc(N(C(=O)c2csnn2)C(C(=O)NC2CCCCC2)c2cccnc2)cc1 (centres undefined) -4.95% [at 102 µM]
O=C(CSc1nc2nccnc2c(=O)n1Cc1cccs1)Nc1ccccc1F 2.38% [at 102 µM]
C=CCn1c(SCC(=O)Nc2ccc(NC(C)=O)cc2)nc2sc(C)c(C)c2c1=O 8.2% [at 12.7 µM]
C=CCOc1ccc(/C=C/C(=O)OCC(=O)NC(C)c2ccc(F)cc2)cc1 (centres undefined) -17.7% [at 102 µM]
COc1ccc(N2CC(C(=O)N[C@@H](C)C(=O)N3CCCCC3)CC2=O)cc1 (some centres undefined) 13.8% [at 102 µM]
O=C(Nc1cccc(F)c1)NC1CCCc2ccccc21 (centres undefined) 80.8% [at 102 µM]
CN(c1ccccc1)S(=O)(=O)c1cccc(C(=O)NNC(=O)c2ccncc2)c1 1.98% [at 102 µM]
CCc1noc(C)c1C(=O)Nc1nc2ccc(OC)cc2s1 -2.24% [at 12.7 µM]
COc1ccc(C(=O)NCC2CCCCC2)cc1S(=O)(=O)N1CCCC1 -36.7% [at 12.7 µM]
CN1CCN(CCCCOc2cccc3ccccc23)CC1 26.3% [at 2.33 µM]
O=C(CC(=O)N/N=C\c1ccc(F)cc1)NCCc1ccccc1 2.67% [at 0.501 µM]
Cc1cccc(-n2cc(CN3CCN(C(=O)c4ncn[nH]4)CC3)c(-c3cccc(F)c3)n2)c1 -37.2% [at 102 µM]

Potency, inactive:
CSCC[C@H](NC(=O)N1CCn2c1nc1ccccc12)C(=O)NCc1ccc2c(c1)OCO2
Cc1ccc2oc3c(c(=O)c2c1)C(c1ccc([N+](=O)[O-])cc1)N(CCCN1CCOCC1)C3=O (centres undefined)
CCOC(=O)c1c(S(=O)(=O)N2CCC(C(=O)NCc3ccccc3OC)CC2)c(C)n(C)c1C
Cc1nn(-c2ccc(F)cc2)c(-n2cccc2)c1C(=O)N1CCN(c2ccccc2)CC1
COc1ccc(-n2cc(-c3ccccc3)c3c(=S)nc[nH]c32)cc1
O=C(CN1C(=O)c2cccc3cccc(c23)C1=O)N1CCCCC1
Cc1cc(C)c(NC(=O)Cn2c(SCC(=O)NCc3ccccc3)nc3ccccc32)c(C)c1
CCN(C(=O)Cn1cnc2sc(C)c(S(=O)(=O)N3CCN(c4ncccn4)CC3)c2c1=O)c1ccccc1F
O=C(CN1C(=O)c2cccc3cccc1c23)Nc1ccccc1
COc1cccc(CNCc2c(C(=O)O)n(Cc3ccc(C)cc3)c3cc(C)ccc23)c1OC
Cn1c(=NC(=O)CSCC(=O)N2CCCCC2)sc2ccccc21
O=C(NCc1ccccc1)C1CCN(S(=O)(=O)c2ccc3[nH]c(=O)ccc3c2)CC1
CCOc1ccccc1NC(=O)C1=C(C)Nc2ncnn2C1c1ccc(NC(C)=O)cc1 (centres undefined)
COc1ccc(OC)c(NC(=O)CSC2=Nc3ccccc3C3=NC(CC(=O)NCCc4ccccc4)C(=O)N23)c1 (centres undefined)
CCOC(=O)C1CCN(C(=O)Nc2cccc(OC)c2)CC1
CCOc1ccc2nc(N3CCCC(C(=O)Nc4cc(C)ccc4C)C3)sc2c1 (centres undefined)
CC(NC(=O)c1cccc(S(=O)(=O)N2CCc3ccccc3C2)c1)c1ccco1 (centres undefined)
COc1ccc(OC)c(CNC(=O)c2c3c(nc4ccccc24)C(=O)N(C2CCCCC2)C3)c1
COc1cc2c(cc1OC)C(c1cccc([N+](=O)[O-])c1)=NCC2
CCOC(=O)C1CCN(c2ccc(C(=O)O)cc2[N+](=O)[O-])CC1
CCOC(=O)c1c(S(=O)(=O)N2CCCC(C(=O)NCc3cccc(C)c3)C2)c(C)n(C)c1C (centres undefined)
O=C(c1cccs1)N(C(=O)c1cccs1)c1ccccn1
CCC(=O)N1c2ccccc2CC1C(=O)N1CCN(c2cccc(OC)c2)CC1 (centres undefined)
CN1CCN(C(=O)CCc2nc(-c3ccc(Cl)cc3)no2)CC1
COc1ccc(-c2cc(C(=O)NCc3cc(OC)c(OC)c(OC)c3)[nH]n2)cc1
COc1ccc(CCNC(=O)Cn2c(=O)n(-c3ccccc3)c(=O)c3c(C)c(C)sc32)cc1OC
Cc1cnc(C)c(N2CCN(C(=O)C3CCC(=O)N(CCc4cccc(F)c4)C3)CC2)n1 (centres undefined)
O=C(CC1CCCCC1)NCc1ccccc1
CC(C)(C)c1nc(NCC2CCCO2)c2nnn(Cc3ccccc3)c2n1 (centres undefined)
COc1ccc(C(=O)OCC(=O)N2CC(=O)Nc3ccccc32)cc1Br
CCc1cccc(CC)c1NC(=O)Cn1c(=O)c(-c2cc(C)ccc2NC(C)=O)nc2ccccc21
Cc1cccc(C)c1Nc1nnc(SCC(=O)Nc2sccc2C#N)s1
O=C(CN1CCN(Cc2ccccc2)CC1)NC(c1ccccc1)c1ccccc1
CCCn1c2ccccc2c2cnn(CC(=O)N(C)c3ccccc3CC)c(=O)c21
COc1ccc(Br)cc1/C=N/NC(=O)c1cccc(S(=O)(=O)N2CCOCC2)c1
CCOc1ccc(-n2c(SCC(=O)NCc3ccccc3)nc3n[nH]c(C)c3c2=N)cc1
CCOC(=O)c1cccc(NC(=O)c2cc(S(=O)(=O)N3CCCC(C)C3)cn2C)c1 (centres undefined)
COc1ccc(Cc2nc3ccc(C(=O)NCc4ccccc4C)cc3o2)cc1
CCOC(=O)c1sc(NC(=O)/C=C/c2ccc(C(C)C)cc2)c(C(=O)OCC)c1C
O=C(NCc1ccccc1CN1CCCC1)c1cccc(S(=O)(=O)Nc2ccc(F)cc2)c1
O=C(NCc1ccc2c(c1)OCO2)c1ccc(Cl)s1
COc1ccc(NC(=O)N2CCCC(C(=O)Nc3ccccc3OC)C2)cc1 (centres undefined)
COc1cccc(C(=O)NC2(C(F)(F)F)C(=O)Nc3c2c(=O)[nH]c(=O)n3-c2ccc(C)cc2)c1 (centres undefined)
Cc1ccc(C(=O)N/C(=C\c2cn(S(=O)(=O)N(C)C)c3ccccc23)C(=O)N2CCCC2)cc1
Cc1ccc(CNS(=O)(=O)c2ccc(C(=O)N(C)C)s2)cc1
O=C(CCC(=O)c1ccccc1)NCc1cccc(C(F)(F)F)c1
CC(=O)c1ccc(NC(=O)C2CCCN2S(=O)(=O)c2cccs2)cc1 (centres undefined)
CC(=O)NCCC(=O)Nc1cc(S(=O)(=O)N2CCOCC2)ccc1N1CCOCC1
O=C(CNS(=O)(=O)c1cccs1)N1CCN(c2ccccc2Cl)CC1
COC(=O)c1ccccc1NC(=O)Cn1c(=O)cc(C)c2c(C)nn(-c3cccc(Cl)c3C)c21
O=C(NCCS(=O)(=O)N1CCN(c2ccc(F)cc2)CC1)c1ccc2c(c1)OCO2
O=C(CSc1nnc(-c2ccncc2)n1C1CCCCC1)Nc1ccccc1
Cc1ccc(-n2nc(CO)c(C(=O)NCCc3ccccc3)n2)cc1
COc1ccc(OCCCON2C(=O)c3ccccc3C2=O)cc1
COc1ccc(C2=NN(C(=O)CSc3nnnn3C)C(c3ccco3)C2)cc1 (centres undefined)
Cc1c(Cl)cccc1NC(=O)N1CCN(C(=O)c2nsc3ccccc23)CC1
Cc1ccc(S(=O)(=O)c2nc(-c3ccco3)oc2SCC(=O)Nc2ccc(F)cc2)cc1
CNC(=S)NNC(=O)c1cccn(Cc2ccccc2)c1=O
CCN(CC)c1nn2c(=O)c(C(=O)NCCc3ccccc3)cnc2s1
CC(=O)Nc1c(C)nn(-c2ccccc2)c1N1CCC(C(=O)Nc2cc(Cl)ccc2C)CC1
CCn1c(CNC(=O)c2ccc(OC)c(OC)c2)nnc1SCC(=O)Nc1ccccc1
O=C(CCC1CCCCC1)Nc1cc(C(F)(F)F)ccc1N1CCOCC1

Potency, active:
O=C(C[n+]1cc(Br)cc2ccccc21)c1ccc(F)cc1 50.1 µM
CCOC(=O)c1c(NC(=O)/C=C/c2ccco2)sc(C)c1C 44.7 µM
CN1/C(=C\C=C2\N=C(c3ccc(F)cc3)OC2=O)C(C)(C)c2ccccc21 4.47 µM
Cc1noc(/C=C/c2ccco2)c1S(=O)(=O)N1CCC(C(=O)N2CCc3ccccc32)CC1 44.7 µM
S=c1[nH]nc(-c2cccs2)n1/N=C/c1cccs1 1.26 µM
NC(=O)CC[C@@H]1NC(=O)[C@H](CO)NC(=O)c2cc([N+](=O)[O-])cc(I)c2NCC[C@@H](C(N)=O)NC1=O 10 µM
O=C(Nc1nnc(S(=O)(=O)N2CCCCCC2)s1)c1cccc(Br)c1 8.91 µM
Cc1cc(C)nc(NS(=O)(=O)c2ccc(N/C=C\C(=O)c3cccs3)cc2)n1 50.1 µM
COc1ccc2c(c1)N(C)/C(=C1/SC(=S)N(NC(C)=O)C1=O)S2 70.8 µM
CCCCOc1ccc(CN2C(=O)C(=O)c3cc(Br)cc(C)c32)cc1OC 6.31 µM
COCCn1c(C)cc(C(=O)COC(=O)/C=C/c2cccc(OC)c2)c1C 44.7 µM
CCOc1ccc(C(O)Cn2c(=N)n(CCN3CCCCC3)c3ccccc32)cc1 (centres undefined) 50.1 µM
CC(OC(=O)CNS(=O)(=O)/C=C/c1ccccc1)C(=O)Nc1ccc(S(=O)(=O)N2CCCC2)cc1 (centres undefined) 10 µM
O=C(O)CCC(=O)NCc1ccc2[nH]c3c(c2c1)CCCC3 50.1 µM
COc1ccc2c(c1)Cc1sc(NC(=O)c3ccccc3Br)nc1-2 25.1 µM
Cc1cc(/C=C2\SC(=Nc3ccc(N4CCOCC4)cc3)N(C)C2=O)c(C)n1-c1cccnc1 70.8 µM
COc1cc(OC)nc(N/N=C(\c2ccccc2)c2ccncc2)n1 12.6 µM
